Compounds with a hit are over-represented: about 7.5% of the library has one in this group of screens.
NPC1 promoter act = NPC1 promoter activation; Potency, µM (series often up to 9.22 µM), without a hit: top-dose activation, most hits filed as activators; 320,000 tested, 2.4% active; Huh7 NPC1 promoter luciferase reporter, 24 h; note: % of control where 0% means no effect; nearly all actives have a fitted effect of over 60% in size
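Luciferase expression driven by the NPC1 promoter was measured in stably transfected Huh7 cells after a 24 h compound incubation, using a luciferase reagent and a luminescence read.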
SMN2 splice up = enhancers of SMN2 splice variant expression; 210,000 tested, 2.8% active; HEK293 SMN2-luciferase splicing reporter, luminescence, 30-36 h; Potency, µM (titrated, usually from 46.1 µM), for inactives: at the highest dose activity change, positive = activation, hits mostly activators; note: % of control where 0% means no effect; nearly all actives have a fitted effect of over 55% in size
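HEK293 cells carry an SMN2 […]–luciferase reporter in which exon 7 inclusion puts luciferase in frame. Cells were plated 10-12 h before compound addition, then incubated 30-36 h at 37C. ONE-Glo luminescence was read; sodium butyrate at 4.5 mM final served as control.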
FLuc counter = inhibits or activates purified firefly luciferase, miR-21 counter-screen; P08659; purified FLuc, Km substrates, luminescence inhibition; Potency, µM (series often up to 57.5 µM), without a hit: at the highest dose activity change, negative = inhibition, most hits filed as inhibitors; 360,000 tested, 6.9% active; AID 588342;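 note: plate controls were vehicle for no effect and reference inhibitor for full effect; nearly all actives have a fitted effect of over 55% in size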
Target sequence (P08659 whole entry, looked up): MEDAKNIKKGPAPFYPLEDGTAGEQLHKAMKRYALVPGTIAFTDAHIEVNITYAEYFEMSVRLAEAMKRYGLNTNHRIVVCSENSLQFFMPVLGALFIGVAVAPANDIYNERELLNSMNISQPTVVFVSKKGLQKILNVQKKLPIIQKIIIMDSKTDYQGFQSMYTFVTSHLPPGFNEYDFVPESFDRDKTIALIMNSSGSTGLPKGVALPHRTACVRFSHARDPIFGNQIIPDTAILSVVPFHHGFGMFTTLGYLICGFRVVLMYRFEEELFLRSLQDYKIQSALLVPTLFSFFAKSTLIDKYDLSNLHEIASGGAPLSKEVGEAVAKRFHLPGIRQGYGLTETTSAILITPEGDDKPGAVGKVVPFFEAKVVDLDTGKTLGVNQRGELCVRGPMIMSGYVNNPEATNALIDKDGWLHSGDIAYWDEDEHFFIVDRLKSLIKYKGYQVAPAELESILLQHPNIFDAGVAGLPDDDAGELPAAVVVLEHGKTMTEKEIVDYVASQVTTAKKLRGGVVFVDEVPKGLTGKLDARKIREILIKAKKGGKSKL
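Purified P. pyralis luciferase, 10 nM final, with Km-level 10 uM D-luciferin and 10 uM ATP in 50 mM Tris acetate pH 7.5, 10 mM Mg acetate, 0.01% Tween-20, 0.05% BSA; 6-point qHTS titration about 60 µM downward; luminescence read.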
Rab9 prom act = activates the Rab9 promoter. 320,000 tested, 2.8% active. Potency, µM (highest dose often 9.22 µM), without a hit: at the highest dose activation, negative = inhibition, most hits filed as activators. Huh7 Rab9 promoter-luciferase reporter, luminescence, 24 h. AID 485297; note: % of control where 0% means no effect; nearly all actives have a fitted effect of over 60% in size
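Cells were plated at 1500 per well in reduced-serum medium with 10% FBS and left 2 h. Compound in DMSO was then added for 24 h at 37 °C. Reporter signal was read by luminescence after 10 min with luciferase detection reagent.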
Luc counter = Kinase-Glo luciferase inhibition (counter-screen); Q27757; Kinase-Glo luciferase, ATP luminescence, 8 min; Potency, µM (doses to about 38.3 µM), for inactives: top-dose activity change, negative = inhibition, usual class: inhibitors; 200,000 tested, 0.28% active; AID 1379; note: % is set by controls: 0 for no effect and ±100 for the full control effect; nearly all actives have a fitted effect of over 60% in size
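Recombinant Kinase-Glo luciferase, 10 uM ATP (linear range), luciferin; imidazole pH 7.2 / KCl / MgCl2 / Tween / BSA buffer; 8 min RT; luminescence.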
ELG1 genotoxic = inducers of genotoxicity in HEK293T ELG1-luciferase cells. HEK293T ELG1-luciferase reporter, luminescence, 16 h. Potency, µM (top dose mostly 46 µM), inactives show at the highest dose activity change, positive = activation, hits mostly activators. 330,000 tested, 1.3% active; note: % of control where 0% means no effect; nearly all actives have a fitted effect of over 60% in size
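Luminescence read-out: rising ELG1-luciferase signal, reflecting elevated ELG1 protein under genetic stress, flags genotoxic compounds. Cells were treated for 16 hr at 37 °C before ONE-Glo detection.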
Starred values were filed as active, the others as inactive; ? = inconclusive; . = no result given; ! = a repeat was not active; [ ] = another dose, or the depositor's remark. Calls come from the whole dose curve; as a rule, active = well fitted curve in the direction sought with a large enough effect; inconclusive = small, poorly fitted or top-dose-only effect, or another doubt; inactive = no such curve, though single readings can be large; an effect the other way counts as inactive or inconclusive. Potency is the fitted concentration of half-maximal effect.

SMILES	NPC1 promoter act	SMN2 splice up	FLuc counter	Rab9 prom act	Luc counter	ELG1 genotoxic
COc1cccc(C(=O)Nc2ccc3nc(SCCOc4ccccc4)sc3c2)c1	.	.	-1%	.	.	.
Cc1ccccc1C(=O)Nc1cccc(NC(=O)c2ccc(-c3ccc(Br)cc3)o2)c1	-3%	24%	4.8µM*	-1%	-3%	0%
COc1ccc(C(=O)N/N=C(\C)CC(=O)Nc2ccc3ccccc3c2)c(OC)c1	6%	.	-12%	3%	.	-2%
CN1CCN(C(=O)CCN2C(=O)c3ccccc3C2=O)CC1	-1%	.	-2%	-3%	-1%	1%
Cc1cc(/C=C2\SC(=S)N(C)C2=O)c(C)n1-c1ccc(O)cc1	-15%	.	0.54µM*	-26%	.	?
COc1ccc(CN2C(=O)/C(=C/c3ccc(-c4ccc(Cl)c(C(=O)O)c4)o3)SC2=S)cc1	4%	22%	?	4%	0%	3%
COc1ccc(-c2nc3ccccc3c(=O)n2N)cc1	0%	7%	2%	2%	4%	0%
CCCn1nnc(NC(=O)Cc2ccccc2)n1	-3%	2%	0%	-2%	-3%	0%
COc1ccc(C(=O)Nc2ccc(CN3CCS(=O)(=O)CC3)cc2)cc1	-4%	.	?	-4%	.	-2%
O=C(Nc1ccccc1)N1CCCC2(CCN(C(=O)c3cccc(F)c3)CC2)C1	.	-6%	.	.	-1%	.
COCCCNC(=O)c1ccc2nc(Cc3ccc(OC)cc3)oc2c1	4µM*	.	17µM*!	2.2µM*	.	21µM*
CCc1ccccc1NC(=O)C(C)n1nc(-c2ccc(C)c(C)c2)ccc1=O (stereo not drawn)	.	.	-12%	.	.	.
Cc1ccc(C(=O)CSc2nnc(N)s2)c(C)c1	3.2µM*	16µM*	17µM*	2.5µM*	-1%	15µM*
O=C(Nc1nnc(C2CC2)s1)c1ccc(S(=O)(=O)c2ccccc2)cc1	1%	-14%	2%	-3%	-1%	0%
N/C(=N\N=C\c1ccc(O)c(O)c1)c1nonc1N	?	.	15µM*	?	.	?
O=c1c(Br)c(Br)cnn1-c1ccccc1	-41%	-104%	5%	-51%	-4%	-19%
c1ccc2c(Nc3nc4c(s3)CCCC4)cccc2c1	?	?	4.8µM*	3.5µM*	-13%	?
Cc1ccc(-c2cc(C(F)(F)F)n3ncc(-c4ccccc4)c3n2)cc1	.	12%	0%	.	.	.
O=C(Nc1ccc(Cl)cc1)c1cc2c(-c3ccccc3)nn(-c3ccccc3)c2s1	.	1%	0%	.	.	.
O=C(/C=C/c1ccc(-c2ccccc2)o1)c1ccccc1	?	.	6.7µM*	26%	-18%	?
COc1ccc(/C=N/NC(=O)c2cccc(Br)c2)cc1CSc1ccccn1	2%	-12%	-7%	-6%	3%	0%
CCOc1ccc(C(=O)NCCc2csc(-c3cccnc3)n2)cc1	.	.	21µM*	.	.	.
COc1ccc(NC(=S)c2ccccc2)cc1	?	14µM*	11µM*	?	-3%	?
CCNc1nc(NCC)nc(N/N=C/c2ccc(Br)cc2)n1	-15%	-21%	-13%	-3%	-4%	-10%
Cc1ccc(CNC(=O)C(=O)NCC(c2ccco2)S(=O)(=O)c2ccc(C)cc2)cc1 (stereo not drawn)	.	.	-2%	.	.	.
SMILES	NPC1 promoter act	SMN2 splice up	FLuc counter	Rab9 prom act	Luc counter	ELG1 genotoxic
CCOc1ccc(C(=O)Nc2ccc(S(=O)(=O)N3CCOCC3)cc2)cc1OCC	15%	-6%	0%	1%	-5%	3%
NC(=S)Nc1nc2ccccc2s1	11%	28%	?	7%	0%	7%
COc1cccc(C(=O)CSc2nnnn2C)c1	2%	-1%	-10%	7%	14%	2%
Cc1ccc(/C=N/c2sc3c(c2C#N)CCCCC3)o1	4.5µM*	-32%	0.17µM*	4µM*	?	1.5µM*
O=C(CCl)N=c1sccn1Cc1ccccc1Cl	-52%	.	0%	-54%	.	-7%
Cc1ccc(Nc2nc(-c3cccnc3)cs2)cc1Cl	25%	.	4.8µM*	?	.	21µM*
